Screens: PubChem BioAssay, several laboratories
Shown are actives, neighbours in structure and some others; about 6.9% of the full set was active somewhere.
GRIN3A LBD mod – binders of NR3A ligand-binding domain, primary screen, biophysical, differential scanning fluorimetry, uHTS; Tm shift relative to glycine control, % at 25 µM; Glutamate receptor ionotropic, NMDA 3A (GRIN3A) ligand-binding domain; NR3A LBD differential scanning fluorimetry, Tm shift; 0% = protein alone, 100% = glycine-bound protein; 340,000 tested, 2.5% active;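 active means melting temperature shift of at least 10% of the positive control shift, at one fixed dose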
Mdm2 MdmX PPI – inhibitors of human Mdm2-MdmX association, primary screen, cell-based, luminescence, split luciferase, SaOS-2, uHTS | Protein Mdm4 (Homo sapiens) + E3 ubiquitin-protein ligase Mdm2 (Homo sapiens), … | SaOS-2 split-luciferase Mdm2/MdmX complementation | inhibition, % at 8 µM | 330,000 tested, 3% active | AID 485346, 2010;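 active means inhibition of at least 50% at 8 µM in the primary screen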
Target sequence (O15151 whole entry, looked up): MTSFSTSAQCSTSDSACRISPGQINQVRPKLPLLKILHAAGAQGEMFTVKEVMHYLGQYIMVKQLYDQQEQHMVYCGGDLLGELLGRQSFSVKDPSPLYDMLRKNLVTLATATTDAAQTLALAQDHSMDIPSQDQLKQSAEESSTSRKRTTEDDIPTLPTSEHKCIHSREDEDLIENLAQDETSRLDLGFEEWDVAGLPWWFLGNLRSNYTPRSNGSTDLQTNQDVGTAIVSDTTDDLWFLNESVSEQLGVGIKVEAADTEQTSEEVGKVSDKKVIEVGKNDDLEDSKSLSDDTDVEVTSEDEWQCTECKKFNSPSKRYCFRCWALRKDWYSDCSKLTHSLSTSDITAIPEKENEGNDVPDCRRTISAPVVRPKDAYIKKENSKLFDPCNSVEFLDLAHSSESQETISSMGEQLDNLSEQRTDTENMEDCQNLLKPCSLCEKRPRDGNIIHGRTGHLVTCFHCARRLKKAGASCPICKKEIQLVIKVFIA
Target sequence (Q00987 whole entry, looked up): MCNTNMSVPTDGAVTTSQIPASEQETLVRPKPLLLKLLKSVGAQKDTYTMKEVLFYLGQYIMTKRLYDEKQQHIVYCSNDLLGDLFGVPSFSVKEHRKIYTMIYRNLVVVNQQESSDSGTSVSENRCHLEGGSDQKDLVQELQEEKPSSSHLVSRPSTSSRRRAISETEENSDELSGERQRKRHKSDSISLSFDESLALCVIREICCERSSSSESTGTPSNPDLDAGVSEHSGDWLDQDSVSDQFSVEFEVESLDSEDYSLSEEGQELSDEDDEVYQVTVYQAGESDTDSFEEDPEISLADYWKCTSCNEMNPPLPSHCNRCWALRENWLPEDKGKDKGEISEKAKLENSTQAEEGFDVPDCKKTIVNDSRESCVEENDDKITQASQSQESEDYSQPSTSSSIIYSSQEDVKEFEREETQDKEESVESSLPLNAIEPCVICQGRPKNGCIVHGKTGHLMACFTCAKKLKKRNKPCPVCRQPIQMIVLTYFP
CSC inhib – cancer stem cell viability inhibitors, primary screen, luminescence; cancer stem cell-like cells viability; inhibition, % at 7.5 µM; 300,000 tested, 1.1% active; AID 2717, 2010; in the data active means inhibition above about 75%; inconclusive means no clear call, values can overlap the other calls; tested in HMLE shEcad cells
SKKanGAS inh – S. pyogenes SKKanGAS growth inhibitors in kanamycin, primary screen, streptokinase expression inhibitor project, SKKanGAS strain, BacTiter-Glo luminescence; inhibition, % at 7.5 µM; 300,000 tested, 1.3% active; 6 h;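 active means mean replicate score, as percent of positive control median, at least 50; inconclusive means mean below 50 but one replicate at or above 50; inactive means mean and every replicate below 50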;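 further: strain carries kanamycin resistance gene driven by streptokinase promoter and grows in 40 µg/ml kanamycin; loss of luminescence reflects streptokinase promoter inhibition or plain growth inhibition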
Beta apoptosis – inhibitors of cytokine-induced beta cell apoptosis, primary screen, luminescence | INS-1E cytokine-induced death, ATP luminescence, 48 h; percent of positive-control rescue, neutral wells zero | protection from apoptosis, % (no concentration beside the values) | 300,000 tested, 0.8% active | AID 435005, 2010;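 active means Every replicate reaches about 75%, or at least half do and their mean reaches it too, limit read from the data; inconclusive means At least half of replicates reach the limit but their mean does not; inactive means Under half of replicates reach the limit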;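 further: higher means more ATP so stronger rescue from cytokine killing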
MPTP block – mitochondrial permeability transition pore inhibitors, primary screen, biochemical, isolated mouse mitochondria, absorbance; inhibition, % at 10 µM; Ca2+ swelling absorbance, 30 min; 360,000 tested, 1.4% active; AID 602449, 2012;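 active means inhibition of 50% or more, scaled per plate between neutral and stimulator controls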
MPTP counter – fluorescence retest of MPTP screen hits in isolated mitochondria, single concentration; membrane potential, Rhodamine 123 fluorescence; shares compounds with MPTP block; inhibition, % at 10 µM; 5,000 tested, 78% active; AID 624504, 2012; in the data active means inhibition above about 22%
MPTP swell DR – mitochondrial permeability transition pore inhibitors, dose response, biochemical, absorbance, uHTS hits; shares compounds with MPTP block; isolated mitochondria swelling; IC50, µM; 780 tested, 58% active; AID 651561, 2012; in the data active means IC50 below about 20 µM
MPTP cs DR – fluorescent counter-screen in isolated mitochondria, dose response, counter-screen for MPTP inhibitor project, biochemical, fluorescence, uHTS hits; 780 tested, 49% active; shares compounds with MPTP block; IC50, µM; isolated mitochondria counterscreen, fluorescence read-out; AID 651564, 2012; in the data active means IC50 below about 80 µM
Numbers stand for hits; – = inactive; ? = inconclusive; · = not tested or not shown.

SMILES	GRIN3A LBD mod	Mdm2 MdmX PPI	CSC inhib	SKKanGAS inh	Beta apoptosis	MPTP block	MPTP counter	others
O=C(/C=C/c1cccs1)Nc1ccncc1	–	–	–	–	–	–	·
Cc1ccc(-c2cc(-c3ccc(C)cc3O)[nH]n2)cc1	–	–	–	–	–	–	·
Cc1cccc(OCCC(=O)Nc2ccc(F)c(Cl)c2)c1	–	–	–	–	–	78	79
CCc1nnc(NC(=O)c2ccc(S(=O)(=O)N3CCCC(C)C3)cc2)s1 (centres undefined)	–	–	·	–	–	–	·
CN(C)c1ccc(N=C/C=C2/N(C)c3ccccc3C2(C)C)cc1	–	·	·	–	·	82.3	52.0
O=C(Nc1nnc([C@H]2C[C@H](O)[C@@H](CO)O2)s1)Nc1ccc(F)cc1F	·	·	·	·	·	–	·
CC(C)(C)C1(C)OC(=O)C(=Cc2ccc(OCC(=O)Nc3ccccc3)cc2)C(=O)O1 (centres undefined)	–	–	–	–	–	67	–
O=C(Cc1c[nH]c2ccccc12)N/N=C/c1ccccc1O	–	–	–	–	–	–	·
CC(=O)N1c2ccc(S(=O)(=O)N3CCCC(C(=O)Nc4ccc(F)cc4)C3)cc2CC1C (centres undefined)	–	–	–	–	–	–	·
CC(=O)Nc1cccc(NC(=S)Nc2ccc(F)c(Cl)c2)c1	12	–	–	–	–	95	87
COc1ccccc1C(=O)NC(CCSC)C(=O)OC(C)C(=O)NC1CC1 (centres undefined)	–	–	–	–	·	–	·
c1ccc(CNc2nc(NCc3ccccc3)c3sccc3n2)cc1	·	·	·	·	·	91	104
O=C(Nc1cccc(S(=O)(=O)Nc2ccc(Cl)cc2)c1)c1cc2c(s1)CCCC2	32.2	–	117.4	65.4	–	97.3	82.8
O=C(COC(=O)CCNS(=O)(=O)c1cccc(C(F)(F)F)c1)NC(=O)NC1CCCCC1	–	–	–	–	–	61	–	MPTP swell DR=18;MPTP cs DR=23
COc1ccc(C)cc1NC(=O)CCc1ccc(S(=O)(=O)N2CCOCC2)cc1	–	–	·	·	–	–	·
Cc1ccc2nc(C3CCN(C(=O)NCc4ccccc4)CC3)[nH]c2c1	–	–	–	–	–	–	·
O=C1NC[C@@H](CCCCN2CCN(CCC3CCCCC3)C(=O)C2=O)N(Cc2ccccc2)C1=O	·	·	·	·	·	–	·
COC(=O)c1ccc(NC(=S)NC2CCCCC2)cc1	–	–	–	–	–	90	80
OC(c1cccc(OCc2ccccc2)c1)c1nnc(-c2ccccc2)o1 (centres undefined)	–	–	–	–	–	104.4	95.5
CC(=O)c1cc2ccc(O)cc2oc1=O	–	–	–	–	–	–	·
C=CCNC(=O)c1cccc(OC2CCN(CC(C)(C)C)CC2)c1	–	–	–	–	–	–	·
CN(C)S(=O)(=O)c1cccc(C(=O)Nc2cc(S(=O)(=O)N3CCOCC3)ccc2N2CCCC2)c1	–	·	·	·	·	–	·
Cc1ccc(NC(=O)Nc2ccc(F)c(Cl)c2)cc1	32	–	–	–	–	96	88
CCc1ccc(NC(=O)COC(=O)C2(c3ccc(Cl)cc3)CCCC2)cc1	–	–	–	–	–	65	75
Cc1ccc(NC(=O)CSc2ccccc2NC(=O)c2ccccc2Cl)cc1Cl	11.0	–	–	–	–	90.0	87.2
SMILES	GRIN3A LBD mod	Mdm2 MdmX PPI	CSC inhib	SKKanGAS inh	Beta apoptosis	MPTP block	MPTP counter	others
Cc1cc(=O)[nH]c2nnc(-c3ccc(Cl)cc3)n12	–	–	·	–	·	–	·
O=C(COc1ccc(S(=O)(=O)NC2CCCCC2)cc1)NC1CC1	–	–	–	–	–	–	·
COc1ccc(-c2nc(Cn3c(SCc4ccc(F)cc4)nc4ccncc43)c(C)o2)cc1OC	–	–	–	–	–	–	·
COc1ccc(S(=O)(=O)N2CCC(C(=O)NCCc3c[nH]c4ccccc34)CC2)cc1	–	–	–	–	–	–	·
CC1(C(=O)NS(C)(=O)=O)CCN1C(=O)Cc1ccc(-c2ccccc2)cc1 (centres undefined)	·	·	·	·	·	–	·
C/C(CC(=O)NC(C)(C)C)=N\NC(N)=S	–	–	–	–	·	–	·
CCCN1C(=O)/C(=C/c2ccc(C)o2)SC1=Nc1ccc(OC)cc1	–	–	–	–	–	64	–	MPTP swell DR=–;MPTP cs DR=–
C[C@@H]1CCCCO[C@@H](CN(C)C(=O)c2ccncc2)[C@@H](C)CN([C@H](C)CO)C(=O)c2cc(NC(=O)Cc3ccccc3)ccc2O1	·	·	·	·	·	–	·
CC(C)(C)c1ccc(OCc2ccc(C(=O)N/N=C/c3ccc(O)c(O)c3)cc2)cc1	24	–	89	62	95	85	–
O=C(c1ccc(C#CC2(O)CCCCC2)cc1)N1CCN(Cc2ccccc2)CC1	–	–	–	–	–	–	·
Cc1ccc(NC(=O)CN(c2ccc(Cl)cc2)S(=O)(=O)c2cc([N+](=O)[O-])ccc2Cl)cc1	–	–	–	–	–	–	·
CN(C)CCNc1oc(COc2ccc(-c3ccccc3)cc2)nc1C#N	–	–	–	–	–	74.6	–	MPTP swell DR=5.9;MPTP cs DR=54
Cn1cc(-c2cc(C(=O)O)on2)cn1	–	–	·	–	–	–	·
COc1ccc(CCNC(=S)N2CCN(S(=O)(=O)c3ccccc3F)CC2)cc1	–	–	–	–	–	–	·
c1ccc(CNc2nc(-c3cccs3)nc3ccccc23)cc1	24	·	·	–	·	51	58
C=CCc1cccc(CNc2nc3ccccc3n2CCC)c1O	–	–	102	–	–	52	53
Cn1nc(C(F)(F)F)c(-c2cccc(C(F)(F)F)c2)c1NC(=O)CSCC(=O)O	–	–	–	–	–	–	·
O=C(NC(=S)Nc1nc(-c2ccccc2)cs1)c1cncc(Br)c1	31	–	·	–	·	74	75
CC(Nc1nc(-c2ccccc2)nc2ccccc12)c1ccccc1 (centres undefined)	–	–	?	–	–	–	·
Cc1ccc(-n2cc3c(-c4cccc(Br)c4)nnc(C)c3n2)cc1	–	–	–	64	–	54	–	MPTP swell DR=–;MPTP cs DR=29
Cc1cccc(C(O)c2ncc(-c3ccccc3F)[nH]2)c1C (centres undefined)	·	·	·	·	·	–	·
